# Assay results: PubChem BioAssay AID1159580 (chemical genetic matrix, 2015)
# Out of some 5,500 compounds screened, about 2,000 (36%) were called active. About 18% were inconclusive and are not listed. This is one part of the list. Values without a mark were called inactive. No stated cut-off is given here; in the data, active means normalized growth mostly below about 0.91 (no sharp cut-off); inconclusive means no clear call, values can overlap the other calls; inactive means mostly above about 0.92.
# Assay: chemical genetic growth profiling, strain panel (AID 1159580);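 further: tested at 20 µM; growth read once vehicle control cultures reached saturation at 30 °C; 1 = growth at the plate median or of vehicle wells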
# Conditions: S. cerevisiae deletion strains, growth OD
# [1] = locus YAL040C, strain CLN3, stronger effect = lower value
# [2] = locus YCL061C, strain MRC1 (second series), stronger effect = lower value
# [3] = locus YDR363W, strain ESC2, stronger effect = lower value
# [4] = locus YER002W, strain NOP16, stronger effect = lower value
# [5] = locus YNL175C, strain NOP13, stronger effect = lower value
# [6] = locus YNL197C, strain WHI3, stronger effect = lower value
# [7] = locus YNL224C, strain SQS1, stronger effect = lower value
# [8] = locus YNL322C, strain KRE1, stronger effect = lower value
# [9] = locus YOR083W, strain WHI5 (second series), stronger effect = lower value
# [10] = locus YPL055C, strain LGE1, stronger effect = lower value
# [11] = locus YPL241C, strain CIN2, stronger effect = lower value
compound,measurement,setting,value
O[Si](CCCN1CCCCC1)(c1ccc(F)cc1)C1CCCCC1 (configuration not stated),normalized growth,[1],0.964
same,normalized growth,[2],0.986
same,normalized growth,[3],0.988
same,normalized growth,[4],1.04
same,normalized growth,"locus YGR229C, strain SMI1, stronger effect = lower value",0.972
same,normalized growth,"locus YJR075W, strain HOC1, stronger effect = lower value",1.02
same,normalized growth,"locus YMR263W, strain SAP30, stronger effect = lower value",1
same,normalized growth,[5],0.995
same,normalized growth,[6],1.01
same,normalized growth,[7],1.01
same,normalized growth,[8],0.982
same,normalized growth,[9],1.08
same,normalized growth,[10],0.981
same,normalized growth,[11],0.994
CC1=CC(=O)C(CCOCCC2=CC(=O)C(C)=CC2=O)=CC1=O,normalized growth,"locus YAR019C, strain CDC15, stronger effect = lower value",0.981
same,normalized growth,"locus YBL105C, strain PKC1, stronger effect = lower value",0.99
same,normalized growth,"locus YBR135W, strain CKS1, stronger effect = lower value",0.985
same,normalized growth,"locus YBR136W, strain MEC1, stronger effect = lower value",0.982
same,normalized growth,"locus YBR160W, strain CDC28, stronger effect = lower value",0.983
same,normalized growth,"locus YDL017W, strain CDC7, stronger effect = lower value",0.992
same,normalized growth,"locus YDL028C, strain MPS1, stronger effect = lower value",0.981
same,normalized growth,"locus YDL101C, strain DUN1, stronger effect = lower value",0.973
same,normalized growth,"locus YDL108W, strain KIN28, stronger effect = lower value",0.983
same,normalized growth,"locus YDL132W, strain cdc53, stronger effect = lower value",0.988
same,normalized growth,"locus YDL214C, strain PRR2, stronger effect = lower value",0.701
same,normalized growth,"locus YDR052C, strain DBF4, stronger effect = lower value",0.991
same,normalized growth,"locus YDR054C, strain cdc34, stronger effect = lower value",0.986
same,normalized growth,"locus YDR226W, strain ADK1, stronger effect = lower value",0.979
same,normalized growth,"locus YDR477W, strain SNF1, stronger effect = lower value",0.706
same,normalized growth,"locus YER123W, strain YCK3, stronger effect = lower value",0.806
same,normalized growth,"locus YER133W, strain GLC7, stronger effect = lower value",0.765
same,normalized growth,"locus YFL009W, strain cdc4, stronger effect = lower value",0.993
same,normalized growth,"locus YFL029C, strain CAK1, stronger effect = lower value",0.987
same,normalized growth,"locus YFR003C, strain YPI1, stronger effect = lower value",0.989
same,normalized growth,"locus YFR019W, strain FAB1, stronger effect = lower value",0.864
same,normalized growth,"locus YFR028C, strain CDC14, stronger effect = lower value",0.985
same,normalized growth,"locus YGR040W, strain KSS1, stronger effect = lower value",0.739
same,normalized growth,"locus YGR052W, strain FMP48, stronger effect = lower value",0.7
same,normalized growth,"locus YGR092W, strain DBF2, stronger effect = lower value",0.917
same,normalized growth,"locus YHR079C, strain IRE1, stronger effect = lower value",1.07
same,normalized growth,"locus YHR082C, strain KSP1, stronger effect = lower value",0.444 (active)
same,normalized growth,"locus YHR205W, strain SCH9, stronger effect = lower value",0.958
same,normalized growth,"locus YIL147C, strain SLN1, stronger effect = lower value",0.984
same,normalized growth,"locus YJL095W, strain BCK1, stronger effect = lower value",0.863
same,normalized growth,"locus YJL128C, strain PBS2, stronger effect = lower value",0.934
same,normalized growth,"locus YJR016C, strain ILV3, stronger effect = lower value",0.987
same,normalized growth,"locus YJR066W, strain TOR1 (second series), stronger effect = lower value",0.804
same,normalized growth,"locus YJR066W, strain TOR1, stronger effect = lower value",0.502
same,normalized growth,"locus YKL048C, strain ELM1, stronger effect = lower value",0.981
same,normalized growth,"locus YKL067W, strain YNK1, stronger effect = lower value",0.857
same,normalized growth,"locus YKL101W, strain HSL1, stronger effect = lower value",0.945
same,normalized growth,"locus YKL193C, strain SDS22, stronger effect = lower value",0.995
same,normalized growth,"locus YKL203C, strain TOR2, stronger effect = lower value",0.976
same,normalized growth,"locus YLR113W, strain HOG1, stronger effect = lower value",0.685 (active)
same,normalized growth,"locus YLR133W, strain CKI1, stronger effect = lower value",0.953
same,normalized growth,"locus YLR403W, strain SFP1, stronger effect = lower value",0.938
same,normalized growth,"locus YML070W, strain DAK1, stronger effect = lower value",0.866
same,normalized growth,"locus YMR001C, strain CDC5, stronger effect = lower value",0.984
same,normalized growth,"locus YMR205C, strain PFK2 (second series), stronger effect = lower value",0.97
same,normalized growth,"locus YMR277W, strain FCP1, stronger effect = lower value",0.987
same,normalized growth,"locus YNL006W, strain LST8, stronger effect = lower value",0.996
same,normalized growth,"locus YNL020C, strain ARK1, stronger effect = lower value",0.959
same,normalized growth,"locus YNL161W, strain CBK1, stronger effect = lower value",0.986
same,normalized growth,"locus YNL183C, strain NPR1, stronger effect = lower value",0.793
same,normalized growth,"locus YNL207W, strain RIO2, stronger effect = lower value",0.992
same,normalized growth,"locus YNL222W, strain SSU72, stronger effect = lower value",0.99
same,normalized growth,"locus YNL307C, strain MCK1 (second series), stronger effect = lower value",0.969
same,normalized growth,"locus YOL078W, strain AVO1, stronger effect = lower value",0.989
same,normalized growth,"locus YOL136C, strain PFK27, stronger effect = lower value",0.818
same,normalized growth,"locus YOR061W, strain CKA2, stronger effect = lower value",0.946
same,normalized growth,"locus YOR119C, strain RIO1, stronger effect = lower value",0.972
same,normalized growth,"locus YOR231W, strain MKK1, stronger effect = lower value",1.05
same,normalized growth,"locus YOR329C, strain SCD5, stronger effect = lower value",0.999
same,normalized growth,"locus YPL031C, strain PHO85, stronger effect = lower value",0.778
same,normalized growth,"locus YPL153C, strain RAD53, stronger effect = lower value",0.909
same,normalized growth,"locus YPL204W, strain HRR25, stronger effect = lower value",0.899
same,normalized growth,"locus YPL209C, strain IPL1, stronger effect = lower value",0.991
same,normalized growth,"locus YPL256C, strain CLN2, stronger effect = lower value",0.234 (active)
same,normalized growth,"locus YPR025C, strain CCL1, stronger effect = lower value",0.991
same,normalized growth,"locus YPR106W, strain ISR1, stronger effect = lower value",0.986
same,normalized growth,"locus YPR111W, strain DBF20, stronger effect = lower value",0.98
same,normalized growth,"strain NNK1, stronger effect = lower value",0.993
same,normalized growth,"strain TSCII, stronger effect = lower value",0.991
CCOC(=O)C1=C(C)NC(=S)NC1c1cccc(O)c1 (configuration not stated),normalized growth,"locus YAL013W, strain DEP1, stronger effect = lower value",0.995
same,normalized growth,[1],0.985
same,normalized growth,[2],1
same,normalized growth,[3],1
same,normalized growth,[4],0.989
same,normalized growth,"locus YGR078C, strain PAC10, stronger effect = lower value",1
same,normalized growth,"locus YNL153C, strain GIM3, stronger effect = lower value",0.976
same,normalized growth,[5],0.995
same,normalized growth,[6],0.99
same,normalized growth,[7],0.996
same,normalized growth,[8],0.997
same,normalized growth,[9],0.968
same,normalized growth,[10],0.991
same,normalized growth,[11],1
